{
  "source": "PubChem BioAssay (NCI)",
  "note": "About 83,000 compounds went through this panel and 20% of them were active in at least one assay; those are over-represented in the sample as a whole.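 Cells were grown in 96-well plates and exposed to the test compound at a single concentration for 48 hours; results are reported as percent growth, with values below 10 considered active.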 Values without a mark were called inactive. The source made the active and inactive calls.",
  "data": [
    {"system": "SR leukemia", "experiment": "NCI-60 one-dose screen, 48 h (100 = growth as untreated, 0 = no growth, -100 = all killed)", "conditions": "10 µM", "procedure": "Growth inhibition of the SR human tumor cell line is measured as a screen for anti-cancer activity. Cells are grown in 96 well plates and exposed to the test compound for 48 hours. Compounds are tested at a single concentration, which is 10^-5 M for most compounds. The reported endpoint is percent growth (GI% or GIPRCNT), where numbers from 0 - 100% represent growth inhibition, and numbers from -100% - 0 represent cell death. For example, a value of 40 represents 60% growth inhibition. A value of 0 means no net growth occurred over the course of the experiment. A value of -40 indicates 40% of cells at the beginning of the experiment died by the end of the experiment. A value of -100 means all cells are dead at the end of the experiment.\nNCI-60 Human Tumor Cell Lines Screen was performed using the standard one-dose NCI protocol, which is described in more detail at https://dtp.cancer.gov/discovery_development/nci-60/default.htm.\nCompounds with GIPRCNT values below 10 were considered active. Activity score was based on GIPRCNT using the following formula: […]\nScore is 0 for GIPRCNT values of 100 or above, 50 for GIPRCNT values of 0, and 100 for GIPRCNT values of -100.", "values": [
      {"smiles": "COC1=CC(=O)OC(CCc2ccc3c(c2)OCO3)C1", "note": "(stereo not given)", "growth": "122%"},
      {"smiles": "Cc1nnc([S-])s1.[Au+].c1ccc([PH+](c2ccccc2)c2ccccc2)cc1", "growth": "7.04% (active)"},
      {"smiles": "Oc1ccc(Br)cc1CN1CCN(Cc2ccc(Cl)cc2)CC1", "growth": "22.7%"},
      {"smiles": "O=C(CCCN1CCC2(CC1)C(=O)NCN2c1ccc(F)cc1)c1ccc(F)cc1", "growth": "99.2%"},
      {"smiles": "CC(C)N=C(NC(C)C)N1CC1", "growth": "122%"},
      {"smiles": "Cc1cc(N(CCCl)CCCl)ccc1C=Nc1ccc2ccccc2c1", "growth": "46.2%"},
      {"smiles": "O=CC(Br)C(Br)c1ccccc1", "note": "(stereo not given)", "growth": "16.1%"},
      {"smiles": "NC(=O)SCC(=O)Nc1ccc([As](=O)(O)O)cc1", "growth": "100%"},
      {"smiles": "CNC(=O)Oc1ccccc1-c1ccccc1", "growth": "99%"},
      {"smiles": "O=C(CCc1ccco1)NC1CCN(CC2(c3ccc(Cl)cc3)CCC2)CC1", "growth": "-24.6% (active)"},
      {"smiles": "COc1cc[c]([Hg][Cl])cc1", "growth": "-10.3% (active)"},
      {"smiles": "CNC(=O)Oc1cccc(N(C)C)c1", "growth": "103%"},
      {"smiles": "O=[As]c1ccc(C(=O)c2ccc(Oc3ccccc3)cc2)cc1", "note": "(stereo not given)", "growth": "-23.9% (active)"},
      {"smiles": "O=C(CCF)c1ccc(O)cc1", "growth": "96%"},
      {"smiles": "CC(C)CCC[C@@H](C)[C@H]1CC[C@H]2[C@@H]3CC=C4C[C@@H](OC(=O)Cc5ccc(N(CCCl)CCCl)cc5)CC[C@]4(C)[C@H]3CC[C@]12C", "growth": "101%"},
      {"smiles": "O=CN1N=C(c2ccc3c(c2)OCO3)CC1c1sc(N(CCCl)CCCl)nc1Cl", "note": "(stereo not given)", "growth": "87.6%"},
      {"smiles": "CC(C)OC(=S)[S-].[Au+].c1ccc([PH+](c2ccccc2)c2ccccc2)cc1", "growth": "3.82% (active)"},
      {"smiles": "CCC(C)/C=C(C)/C=C/C(=O)c1c(O)c(-c2ccc(O)cc2)c[nH]c1=O", "note": "(stereo not given)", "growth": "13%"},
      {"smiles": "CCCC(C)(C)c1ccc2c(c1)OC(C)(C)[C@@H]1CC=C(C)C[C@@H]21", "growth": "95.7%"},
      {"smiles": "CCOc1ccc(C(O)CN(C)Cc2ccccc2)cc1Cl", "note": "(stereo not given)", "growth": "95.7%"},
      {"smiles": "CC(C)(NC(=O)c1nn(CCCCCF)c2ccccc12)c1ccccc1", "growth": "85.2%"},
      {"smiles": "O=C(/C=C/c1ccccc1)N[C@@H](CO)Cc1cnc[nH]1", "growth": "93.6%"},
      {"smiles": "CCC(CC)(c1ccccc1)C(OC(N)=O)c1ccccc1", "note": "(stereo not given)", "growth": "72.8%"},
      {"smiles": "O=C(C(=O)N1CCCC1)c1cn(CCCCCn2cc(C(=O)C(=O)N3CCCC3)c3ccccc32)c2ccccc12", "growth": "67.7%"},
      {"smiles": "CCCCNCCc1ccccn1", "growth": "101%"},
      {"smiles": "Nc1c(Br)cc2c3c(cccc13)-c1ccccc1-2", "growth": "9.02% (active)"},
      {"smiles": "O=c1cc[nH]c(=O)o1", "growth": "94.7%"},
      {"smiles": "COc1ccc(OC)c(/C=C(/C)[N+](=O)[O-])c1", "growth": "-7.63% (active)"},
      {"smiles": "O=C(O)c1cccc(CCl)c1", "growth": "89.5%"},
      {"smiles": "CCN(CC)c1ccc(C=C2C(=O)NC(=S)NC2=O)cc1", "growth": "-50.8% (active)"},
      {"smiles": "O=C(O)c1[nH]c(=O)[nH]c(=O)c1F", "growth": "91.7%"},
      {"smiles": "C=CCN1C(=O)C(CC)(CCC(C)C)C(=O)NC1=S", "note": "(stereo not given)", "growth": "103%"},
      {"smiles": "CC1([N+](=O)[O-])COP(=O)(Nc2ccc(F)cc2)OC1", "note": "(stereo not given)", "growth": "84.2%"},
      {"smiles": "CCC1CN1P(=O)(OCCOC)N1CC1CC", "note": "(stereo not given)", "growth": "93.8%"},
      {"smiles": "CCC[CH2][Sn]1([CH2]CCC)[O]C(=O)c2cccc([N+](=O)[O-])c2C(=O)[O]1", "growth": "-31.6% (active)"},
      {"smiles": "CCC(CO)NC1CCCCC1", "note": "(stereo not given)", "growth": "1.74% (active)"},
      {"smiles": "CCCCCCCCCCCCOc1ccc(C(=O)Oc2ccc(CSP3(=O)OCC4OC(n5cnc6c(N)ncnc65)C(F)C4OP(=O)(O)OCC4OC(n5ccc(=O)[nH]c5=O)C(F)C4O3)cc2)cc1", "note": "(stereo not given)", "growth": "25.1%"},
      {"smiles": "COc1cc(N(CCCl)CCCl)ccc1C=Nc1ccccc1C(=O)O", "growth": "84.1%"},
      {"smiles": "[Br][Pb]([c]1ccccc1)([c]1ccccc1)[c]1ccccc1", "growth": "-37.8% (active)"},
      {"smiles": "O=[N+]([O-])c1ccc(/C=C/C=C/c2ccc(S(=O)(=O)F)cc2)c(Cl)c1", "growth": "77.9%"}
    ]}
  ]
}
